PubChem BioAssay AID1159580 (chemical genetic matrix, 2015)
Out of some 5,500 compounds screened, about 2,000 (36%) were called active. Not shown: some 18% with an inconclusive outcome. Rule as the data show it: active = normalized growth mostly below about 0.91 (no sharp cut-off); inconclusive = no clear call, values can overlap the other calls; inactive = mostly above about 0.92. The list shows a part of the results.

Assay: chemical genetic growth profiling, strain panel (AID 1159580);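 also: tested at 20 µM; growth read once vehicle control cultures reached saturation at 30 °C; 1 = growth at the plate median or of vehicle wells; lower values mean less growth of the strain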
Details: growth OD

Measured: normalized growth

COc1c(O)cc(O)cc1O
inactive: S. cerevisiae deletion strains, locus YJR066W, strain TOR1, active compounds read low 0.977 | S. cerevisiae deletion strains, locus YKL009W, strain mrt4, active compounds read low 1.07 | S. cerevisiae deletion strains, locus YKL068W, active compounds read low 0.995 | S. cerevisiae deletion strains, locus YKL085W, strain MDH1 (second series), active compounds read low 1.02 | S. cerevisiae deletion strains, locus YKL085W, strain MDH1, active compounds read low 1.02 | S. cerevisiae deletion strains, locus YKL160W, strain elf1, active compounds read low 1.02 | S. cerevisiae deletion strains, locus YKR001C, strain vps1, active compounds read low 1.01 | S. cerevisiae deletion strains, locus YKR026C, strain gcn3, active compounds read low 0.991 | S. cerevisiae deletion strains, locus YKR091W, strain srl3, active compounds read low 0.996 | S. cerevisiae deletion strains, locus YLL001W, strain dnm1, active compounds read low 0.999 | S. cerevisiae deletion strains, locus YLL026W, active compounds read low 0.994 | S. cerevisiae deletion strains, locus YLL041C, strain sdh2, active compounds read low 0.996 | S. cerevisiae deletion strains, locus YLR027C, strain aat2, active compounds read low 0.985 | S. cerevisiae deletion strains, locus YLR039C, strain RIC1, active compounds read low 1.06 | S. cerevisiae deletion strains, locus YLR058C, strain SHM2, active compounds read low 1.01 | S. cerevisiae deletion strains, locus YLR102C, strain apc9, active compounds read low 0.987 | S. cerevisiae deletion strains, locus YLR113W, strain HOG1, active compounds read low 1.03 | S. cerevisiae deletion strains, locus YLR221C, strain rsa3, active compounds read low 0.992 | S. cerevisiae deletion strains, locus YLR258W, strain gsy2, active compounds read low 0.997 | S. cerevisiae deletion strains, locus YLR262C, strain YPT6 (second series), active compounds read low 1.02 | S. cerevisiae deletion strains, locus YLR262C, strain YPT6, active compounds read low 1.08 | S. cerevisiae deletion strains, locus YLR268W, strain sec22, active compounds read low 1.05 | S. cerevisiae deletion strains, locus YLR320W, strain mms22, active compounds read low 0.994 | S. cerevisiae deletion strains, locus YLR330W, strain CHS5, active compounds read low 1.01 | S. cerevisiae deletion strains, locus YLR342W, strain FKS1 (second series), active compounds read low 1.08 | S. cerevisiae deletion strains, locus YLR342W, strain FKS1, active compounds read low 0.997 | S. cerevisiae deletion strains, locus YLR357W, strain rsc2, active compounds read low 0.958 | S. cerevisiae deletion strains, locus YLR370C, strain arc18, active compounds read low 0.992 | S. cerevisiae deletion strains, locus YLR371W, strain rom2, active compounds read low 0.984 | S. cerevisiae deletion strains, locus YLR384C, strain iki3, active compounds read low 1 | S. cerevisiae deletion strains, locus YLR418C, strain cdc73, active compounds read low 0.988 | S. cerevisiae deletion strains, locus YML016C, strain PPZ1, active compounds read low 0.994 | S. cerevisiae deletion strains, locus YML032C, strain rad52, active compounds read low 1.02 | S. cerevisiae deletion strains, locus YML120C, strain ndi1, active compounds read low 1 | S. cerevisiae deletion strains, locus YML124C, strain tub3, active compounds read low 0.997 | S. cerevisiae deletion strains, locus YMR058W, strain fet3, active compounds read low 1.01 | S. cerevisiae deletion strains, locus YMR078C, strain ctf18, active compounds read low 0.986 | S. cerevisiae deletion strains, locus YMR125W, strain sto1, active compounds read low 0.992 | S. cerevisiae deletion strains, locus YMR129W, active compounds read low 0.99 | S. cerevisiae deletion strains, locus YMR205C, strain PFK2, active compounds read low 0.997 | S. cerevisiae deletion strains, locus YMR223W, strain ubp8, active compounds read low 1.01 | S. cerevisiae deletion strains, locus YMR231W, strain pep5, active compounds read low 0.967 | S. cerevisiae deletion strains, locus YMR307W, strain GAS1, active compounds read low 1.08 | S. cerevisiae deletion strains, locus YNL067W, strain RPL9B, active compounds read low 1 | S. cerevisiae deletion strains, locus YNL071W, strain lat1, active compounds read low 1 | S. cerevisiae deletion strains, locus YNL128W, strain TEP1, active compounds read low 1.04 | S. cerevisiae deletion strains, locus YNL183C, strain NPR1, active compounds read low 0.988 | S. cerevisiae deletion strains, locus YNL209W, strain ssb2, active compounds read low 1.02 | S. cerevisiae deletion strains, locus YNL233W, strain BNI4, active compounds read low 0.99 | S. cerevisiae deletion strains, locus YNL248C, strain rpa49, active compounds read low 1 | S. cerevisiae deletion strains, locus YNL250W, strain rad50, active compounds read low 0.956 | S. cerevisiae deletion strains, locus YNL271C, strain bni1, active compounds read low 0.994 | S. cerevisiae deletion strains, locus YNL298W, strain CLA4, active compounds read low 0.998 | S. cerevisiae deletion strains, locus YNL307C, strain MCK1, active compounds read low 0.998 | S. cerevisiae deletion strains, locus YNL322C, strain KRE1 (second series), active compounds read low 0.987 | S. cerevisiae deletion strains, locus YNR049C, strain mso1, active compounds read low 0.994 | S. cerevisiae deletion strains, locus YNR052C, strain pop2, active compounds read low 0.985 | S. cerevisiae deletion strains, locus YOL012C, strain htz1 0.85 | S. cerevisiae deletion strains, locus YOL147C, strain pex11, active compounds read low 1 | S. cerevisiae deletion strains, locus YOR001W, strain rrp6, active compounds read low 1.01 | S. cerevisiae deletion strains, locus YOR061W, strain CKA2, active compounds read low 1.01 | S. cerevisiae deletion strains, locus YOR069W, strain VPS5, active compounds read low 0.986 | S. cerevisiae deletion strains, locus YOR070C, strain gyp1, active compounds read low 1.02 | S. cerevisiae deletion strains, locus YOR080W, strain dia2, active compounds read low 0.99 | S. cerevisiae deletion strains, locus YOR083W, strain WHI5, active compounds read low 1.01 | S. cerevisiae deletion strains, locus YOR106W, strain vam3, active compounds read low 1.04 | S. cerevisiae deletion strains, locus YOR136W, strain idh2, active compounds read low 0.991 | S. cerevisiae deletion strains, locus YOR144C, strain elg1, active compounds read low 1 | S. cerevisiae deletion strains, locus YOR184W, strain ser1, active compounds read low 1.1 | S. cerevisiae deletion strains, locus YOR231W, strain MKK1, active compounds read low 1.04 | S. cerevisiae deletion strains, locus YOR265W, strain rbl2, active compounds read low 1.02 | S. cerevisiae deletion strains, locus YOR270C, strain vph1, active compounds read low 1.04 | S. cerevisiae deletion strains, locus YOR290C, strain snf2, active compounds read low 1.01 | S. cerevisiae deletion strains, locus YOR316C, strain cot1, active compounds read low 0.99 | S. cerevisiae deletion strains, locus YPL051W, strain arl3, active compounds read low 1 | S. cerevisiae deletion strains, locus YPL055C, strain LGE1, active compounds read low 1.07 | S. cerevisiae deletion strains, locus YPL078C, strain atp4, active compounds read low 1.01 | S. cerevisiae deletion strains, locus YPL106C, strain sse1, active compounds read low 0.986 | S. cerevisiae deletion strains, locus YPL240C, strain hsp82, active compounds read low 1 | S. cerevisiae deletion strains, locus YPL241C, strain CIN2, active compounds read low 1.01 | S. cerevisiae deletion strains, locus YPL256C, strain CLN2, active compounds read low 1.02 | S. cerevisiae deletion strains, locus YPR119W, strain clb2, active compounds read low 0.997 | S. cerevisiae deletion strains, locus YPR141C, strain kar3, active compounds read low 0.971 | S. cerevisiae deletion strains, locus YPR163C, strain tif3, active compounds read low 0.997 | S. cerevisiae deletion strains, locus YPR167C, strain met16, active compounds read low 0.992 | S. cerevisiae deletion strains, strain wtn01, active compounds read low 1.03 | S. cerevisiae strains, strain wild type, active compounds read low 1.05
